Compounds with a hit are over-represented: about 1.2% of the library has one in this group of screens.
PrP UTR inh = inhibition of PrP 5' UTR reporter expression. AID 488862. 340,000 tested, 0.35% active. cell-based PrP 5' UTR mRNA reporter, plate reader. inhibition, % (concentration not given with the values); in the data active = inhibition above about 52%
PrPC TRFRET = reduces human prion protein on the cell surface; 370,000 tested, 0.43% active; inhibition, % at 13.8 µM; cell surface PrPC, TR-FRET read-out; AID 720596; in the data active = inhibition above about 24%
SSB-PriA inh = blocks PriA binding to SSB C-terminal tail; AlphaScreen SSBct-PriA binding, biotinylated peptide; inhibition, % at 33 µM; 430,000 tested, 0.6% active; in the data active = inhibition mostly above about 37%, no sharp cut-off; inactive = mostly below about 20%
Rv3671c inh = inhibitors of M. tuberculosis serine protease Rv3671c. P9WHR9. inhibition, % at 5.96 µM. 320,000 tested, 0.048% active; in the data active = inhibition above about 38%;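 note: extracellular domain of Rv3671c used as enzyme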
FadD28 FP inh = inhibitors of Mycobacterium tuberculosis FadD28 bisubstrate binding; AID 588549; FadD28 bisubstrate probe binding, fluorescence polarization; inhibition, % at 12.5 µM; 360,000 tested, 0.22% active; in the data active = inhibition above about 8.5%, passing the limit was not always enough
UGM FP inh = inhibitors of M. tuberculosis UDP-galactopyranose mutase | P9WIQ1 | purified UGM, fluorescence polarization probe displacement | inhibition, % at 10 µM | 320,000 tested, 0.06% active; in the data active = inhibition above about 10%, passing the limit was not always enough
PrPC TRFRET cf = cell surface PrPC inhibition, TR-FRET confirmation; shares compounds with PrPC TRFRET; cell surface PrPC level; inhibition, % at 13.8 µM; 1,500 tested, 65% active; AID 743200; in the data active = inhibition above about 25%
LD9 tox = kills or reduces viability of LD9 cells in PrPc counter-screen; shares compounds with PrPC TRFRET; LD9 cells cytotoxicity, luminescence viability; inhibition, % at 13.8 µM; 1,500 tested, 29% active; AID 743201; in the data active = inhibition above about 9.5%
A number is an active result; . = inactive; / = no result shown.

SMILES	PrP UTR inh	PrPC TRFRET	SSB-PriA inh	Rv3671c inh	FadD28 FP inh	UGM FP inh	PrPC TRFRET cf	LD9 tox
Cc1ccc(S(=O)(=O)c2ncccc2[N+](=O)[O-])cc1	.	70.7	.	.	.	.	54.6	97.7
CCOc1ccc(S(=O)(=O)N2C3CCC2CC(S(=O)(=O)c2ccccc2)C3)cc1 (centres undefined)	/	/	.	/	/	/	/	/
Cc1cc2cccc(C)c2nc1SCC(=O)NNC(=O)c1ccco1	.	55.2	.	.	.	.	65.0	.
O=C(OCC12CC3CC(CC(C3)C1)C2)c1ccc(NCc2cc(O)ccc2O)cc1	.	25	.	/	.	/	26	22
CC(=O)c1sc2c(c1OC(=O)c1ccc(Cl)cc1)c(=O)n(-c1ccccc1)c(=S)n2-c1ccccc1	.	.	.	/	.	/	/	/
COc1cccc(NC(=O)CCC2CCN(C(=O)C3CC=CCC3)CC2)c1 (centres undefined)	.	29.4	.	.	.	.	.	.
CCOc1cc(/C=C/C(=O)c2ccc(O)cc2)ccc1OCC(=O)N(C)C	.	.	.	.	.	.	/	/
Cc1cc(C)n(-c2cc(NCCNC(=O)Cc3ccc(Cl)cc3)ncn2)n1	/	/	.	/	/	/	/	/
CCN(CC)S(=O)(=O)c1ccc(N2CCOCC2)c(NS(=O)(=O)c2cc(C(C)(C)C)ccc2C)c1	.	25.4	.	.	.	.	.	.
Fc1cc(-c2ccncc2)c2ncccc2c1	/	/	.	/	/	/	/	/
CCCc1ccc(C(=O)NNC(=O)c2ccc(Cl)cc2)cc1	.	.	.	.	.	.	/	/
O=C(Sc1cccc2cccnc12)c1ccccc1Br	.	30.3	/	.	.	.	.	83.0
CC1CCN(S(=O)(=O)c2ccc(C(=O)Nc3nc(-c4ccccc4)cs3)cc2)CC1	/	/	.	/	/	/	/	/
N#Cc1nc(-c2ccc(COc3ccc(Cl)cc3)o2)oc1N1CCc2ccccc2C1	/	/	.	/	/	/	/	/
NNC(=O)CSc1cccc2cccnc12	.	.	.	.	.	.	/	/
COC(=O)c1ccc(C(c2c(N)n(CC(C)C)c(=O)[nH]c2=O)N2CCN(c3ccccc3)CC2)cc1 (centres undefined)	.	29.7	.	.	.	.	.	10.5
CC1CCN(c2ccc(C(=O)Nc3ccc4c(c3)OCO4)cc2[N+](=O)[O-])CC1	.	74	39	.	.	.	77	.
COc1ccc(N2CC(NC(=O)N3CCC4(CC3)CC(=O)c3ccccc3O4)CC2=O)cc1OC (centres undefined)	/	/	.	/	/	/	/	/
COc1ccccc1C(=O)NC(=S)/C=C1/N(C)c2ccccc2C1(C)C	.	28.7	.	.	.	/	48.7	11.0
Cc1cc(OC(=O)c2ccccc2I)c([N+](=O)[O-])c(=O)[nH]1	/	/	.	/	/	/	/	/
CCOc1ccc(C(=O)Nc2cnn(Cc3ccc(Cl)c(Cl)c3)c2)cc1	.	27	.	.	.	.	.	.
Cc1cc(NC(=O)c2ccco2)n(C(C)C)n1	/	/	.	/	/	/	/	/
Cc1csc(NC(=O)c2cc3c(C)nn(Cc4ccccc4Cl)c3s2)n1	.	33	.	.	.	.	.	.
O=C(COc1ccc2ccccc2c1Br)NC(=S)Nc1cccc(CO)c1	.	61.2	.	.	.	.	66.1	.
COc1ccccc1Oc1ccc2c(c1)C(=O)N(CC1CCCO1)C2=O (centres undefined)	.	47.0	.	.	.	.	.	.
SMILES	PrP UTR inh	PrPC TRFRET	SSB-PriA inh	Rv3671c inh	FadD28 FP inh	UGM FP inh	PrPC TRFRET cf	LD9 tox
CCNC(=O)OCCC12CC3CC(CC(C3)C1)C2	.	.	.	.	.	.	/	/
COc1ccc(/C=C2\SC(=O)N(CC(=O)Nc3ccc(O)cc3)C2=O)cc1OC	.	.	.	/	.	.	/	/
Cc1cccc(NC(=O)CSc2nc(C3CC3)nc3ccccc23)c1	.	29.9	.	.	.	.	27.6	.
COc1ccc(Cl)cc1-c1n[nH]c(=S)o1	.	68.9	.	.	.	.	84.5	.
Nc1nc(SCCN2CCOCC2)[nH]c(=O)c1NC(=O)c1ccc(F)c(F)c1	/	/	.	/	/	/	/	/
COC(=O)c1sc2ncn(CC(=O)NCCc3ccc(OC)c(OC)c3)c(=O)c2c1C	.	.	.	.	.	.	/	/
Cc1ccc(N2C(=O)CC(Sc3ccccc3C(=O)N3CCOCC3)C2=O)cc1 (centres undefined)	/	/	.	/	/	/	/	/
O=C(O)CCC(=O)NNC(=O)COc1ccc2ccccc2c1Br	.	45.9	.	.	.	.	85.2	.
Cc1ccc(OC2CCN(C(=O)c3sc(-n4cccc4)nc3C)CC2)nn1	/	/	.	/	/	/	/	/
CC(C)(C)c1ccc(OCCC(=O)Nc2cccc(S(=O)(=O)N3CCOCC3)c2)cc1	.	24.8	.	.	.	.	.	.
COc1cccc(C(=O)N(CCCn2ccnc2)c2nc3ccc(C)cc3s2)c1OC	/	/	.	/	/	/	/	/
O=C(Nc1ccc([N+](=O)[O-])cc1)Nn1cnnc1	.	36.6	.	.	.	.	.	.
CS(=O)(=O)c1cccc(C(=O)Nc2cccc(-c3nc4ccccc4[nH]3)c2)c1	.	129.0	.	.	.	.	.	20.4
C[C@@H]1COC(=O)[C@H](Cc2ccc(F)cc2)C/C=C\C[C@@H](CC(=O)NCCO)C(=O)N1	.	44.4	.	.	.	.	.	.
O=C(CCSc1ccc(Cl)cc1)Nc1nc2c(Cl)cccc2s1	/	/	.	/	/	/	/	/
Brc1cc(Br)c2ncnc(N3CCCCC3)c2c1	.	75.5	.	.	.	.	111.0	.
O=C(CSC1=NC(=O)/C(=C\c2ccccc2)N1c1ccccc1)Nc1ccccc1	/	/	.	/	/	/	/	/
O=C(Nc1ccc2c(c1)OCO2)c1cc(C2CCCCN2S(=O)(=O)c2cccs2)on1 (centres undefined)	/	57	/	/	.	/	48	.
CC(C)(C)c1ccc(OCC(=O)Nc2ccncc2)c(Br)c1	.	.	.	.	.	.	/	/
Cc1cc(C)c(S(=O)(=O)NCc2ccncc2)c(C)c1	.	40.4	.	.	.	.	34.6	.
O=C(CN1CCN(Cc2ccc3c(c2)OCO3)CC1)Nc1ccc(F)cc1	.	.	.	.	.	.	/	/
CCc1ccc(Nc2n[n+](-c3ccccc3)c(-c3ccc(C(=O)O)cc3)s2)cc1	.	.	.	.	.	.	/	/
Cc1nonc1NC(=O)CSc1nc(C2CCCCC2)nc2ccccc12	.	50.1	.	.	.	.	53.5	.
CCC(NC(=O)c1ccccc1NC(=O)c1ccc(OC)cc1)C(=O)N1CCCC1 (centres undefined)	.	.	.	.	.	.	/	/
CC(C)[C@H](NC(=O)OC(C)(C)C)c1nnc(S(=O)(=O)Cc2c(F)cccc2Cl)o1	.	30.5	.	.	.	.	27.7	65.6
SMILES	PrP UTR inh	PrPC TRFRET	SSB-PriA inh	Rv3671c inh	FadD28 FP inh	UGM FP inh	PrPC TRFRET cf	LD9 tox
Cc1nc2ccccc2nc1SCC(=O)N1CCC(C)CC1	.	55	.	.	.	.	50	.
O=C(Nc1nc(-c2ccccn2)cs1)C1c2ccccc2Oc2ccccc21	/	/	.	/	/	/	/	/
CCOc1cc(C2Nc3ccccc3C(=O)N2c2ccccc2)c(Br)cc1OCC(=O)O (centres undefined)	.	93	.	.	.	.	63	.
CCOc1ccccc1NC(=O)NCCn1ncccc1=O	/	/	.	/	/	/	/	/
CC[C@@H]1CCC[C@@H](O)[C@@H](C)C(=O)O[C@H](C)[C@@H](C)C/C=C(C)/C(OC)=C\C(=O)N(C)C([C@@H](C)CC)C(=O)N(C)[C@@H](C(C)C)C(=O)N(C)[C@@H](COC)C(=O)N2CCC[C@H]2C(=O)N(C)[C@@H](C(C)C)C(=O)N2CCC[C@H]2C(=O)O1 (some centres undefined)	/	41.4	/	/	.	/	51.1	15.7
COc1ccc(-c2cc(=O)oc3cc(OCC(=O)NCCCn4ccnc4)ccc23)cc1	.	.	.	.	.	.	/	/

Screening results as filed in PubChem.
